PubChem BioAssay AID686979 (National Center for Advancing Translational Sciences (NCATS), 2013)
In all, about 420,000 compounds went through this assay and about 50,000 (12%) were called active. About 26% were inconclusive and are not listed. Calls come from the whole dose curve; as a rule, active = well fitted inhibition curve with a large enough effect; inconclusive = small, poorly fitted or top-dose-only effect; inactive = flat fitted curve, though single readings scatter. This excerpt belongs to a sample that is enriched for actives.

Assay: qHTS for Inhibitors of human tyrosyl-DNA phosphodiesterase 1 (TDP1): qHTS in cells in presence of CPT; note: nearly all actives have a fitted effect of over 55% in size
Conditions: chicken DT40 Tdp1-/-;hTDP1 cells + 20 nM CPT, ATP luminescence, 48 h; series mostly up to 46.2 µM; activity change, negative = growth inhibition: at the top concentration
Description: Human tyrosyl-DNA phosphodiesterase 1 (TDP1) is a novel repair gene, and we propose to use it as a new target for anticancer drug development. TDP1 is not an essential protein, but under treatment with topoisomerase I poison (camptothecin: CPT), TDP1 works as a critical factor for cell survival. To directly identify novel TDP1 inhibitors active in a cellular environment, we have knocked-out the Tdp1 gene in chicken DT40 cells (Tdp1-/-) and generated a complemented counterpart cells that contains a stable transfection of the human TDP1 gene (Tdp1-/-;hTDP1 cells). For the primary screen, Tdp1-/-;hTDP1 cells will be exposed to small molecules in the presence or absence of CPT, and their growth kinetics will be evaluated after 48 hours by measuring ATP activity. […] The hit compounds will then be evaluated in the presence or absence of CPT using Tdp1-/- cells. […] In tertiary assays, biochemical gel-based assays will be used to assess whether the hit compounds specifically target TDP1. To this end, we have screened this cell line against the MLSMR in two primary screens. In one screen we add CPT and in the other we screen in the absence of CPT; this AID represents the screen where CPT was present. NIH Chemical Genomics Center [NCGC] NIH Molecular Libraries Probe Centers Network [MLPCN] MLPCN Grant: MH095538 Assay Submitter (PI): Yves Pommier, NCI
DT40-hTDP1 cells with 20 nM Camptothecin (add 20 microL of 1 mM CPT stock in 1 L of cell culture medium) were dispensed at 400 cells/5microL/well in tissue culture treated 1536-well white wall/solid bottom assay plates (Greiner Bio-One North America, NC, U.S.A.) using a Multidrop Combi 8 channel dispenser (Thermo Fisher, Waltham, MA, USA). 23 nL compounds and controls were transferred using the pin tool (Kalypsys, San Diego, CA, USA) to the assay plates. The assay plates were then incubated at 37 masculineC for a minimum 48 hr. Three microL of Cell Titer Glo solution was added to the plates and incubated at RT in dark for 30 min. Luminescence was read using ViewLux (Perkin Elmer) with 1 sec exposure slow speed, high gain and 2x binning.
% is set by controls: 0 for no effect and ±100 for the full control effect; potency is the fitted concentration of half-maximal effect.

Structure (SMILES) | Potency | activity change, negative = growth inhibition
COc1ccc(OCC(=O)Nc2nnc(-c3ccco3)s2)cc1 | – | 14.6% (inactive)
COc1cc(S(=O)(=O)Nc2ncn[nH]2)ccc1Cl | – | 1.33% (inactive)
O=C(N/N=C/c1ccco1)c1csc2c1CCCC2 | – | -2.91% (inactive)
CC(=O)N1CCC2(CC1)CCN(c1ccncc1)CC2 | – | -0.882% (inactive)
Cc1cc(C)c(C)c(S(=O)(=O)N[C@@H](C)C(=O)OC(C)C(=O)NC(N)=O)c1C (stereo partly specified) | – | 1.29% (inactive)
O=C(O)CCN(Cc1ccccc1)S(=O)(=O)c1c(Cl)cccc1Cl | – | -12.6% (inactive)
Fc1cccc(Cl)c1COc1ccc(-c2nnco2)cc1 | – | -8.97% (inactive)
COC(=O)c1ccc(CNC(=O)c2ccc(S(=O)(=O)N3CCCCCC3)cc2)cc1 | – | -1.03% (inactive)
COc1ccccc1NC(=S)N1CCN(C(c2ccccc2)c2ccccc2)CC1 | 16.4 µM (active) | –
CN(C)CCNC(=O)c1[nH]nc2c1CCc1ccccc1-2 | – | 7.41% (inactive)
O=[N+]([O-])c1cccc(C=NN=Cc2ccccc2O)c1 | – | 4.42% (inactive)
O=C1CCC(=O)N(c2ccccc2)N1 | – | 4.59% (inactive)
CCOC(=O)N1CCN(S(=O)(=O)c2ccc(Br)cc2)CC1 | – | 1.25% (inactive)
O=C(Nc1ccccn1)C1CCN(S(=O)(=O)c2ccc3c(c2)OCCO3)CC1 | – | -7.52% (inactive)
Cc1cc(C)nc(S/C=C/C(=O)c2ccccc2)n1 | 2.06 µM (active) | –
C/C(=N\NC(=O)c1nc(C)cc(C)n1)c1ccccc1 | – | 10.9% (inactive)
Nc1ncnc2c1ncn2[C@@H]1O[C@H](CNCc2cccn2-c2nccs2)[C@@H](O)[C@H]1O | – | -14.9% (inactive)
O=C(O)COc1ccc(/C=N/O)cc1Br | – | -0.568% (inactive)
COc1ccc(NC(=O)N(C)C[C@H]2Oc3ccc(NC(=O)C4CC4)cc3C(=O)N([C@H](C)CO)C[C@@H]2C)cc1 | – | 4.69% (inactive)
Cc1ccc2nc(-c3ccncc3)cc(C(=O)Nc3ccncc3)c2c1 | 13 µM (active) | –
COc1cc(Nc2nc(-c3ccc(OC)c(OC)c3)nc3ccccc23)cc(OC)c1 | 5.8 µM (active) | –
Cc1ccc(O)c(/C=N/NC(=O)COc2ccc3c(C)cc(=O)oc3c2)c1 | 20.6 µM (active) | –
O=C(Nc1ccc(Cl)cc1)c1cc2nc(C3CC3)cc(C(F)(F)F)n2n1 | – | -14.9% (inactive)
N#Cc1cccc(NC(=O)COC(=O)c2ccccc2C(=O)c2ccc(Cl)c([N+](=O)[O-])c2)c1 | 20.6 µM (active) | –
CCc1ccc(OC(C)C(=O)Nc2ccc(S(=O)(=O)Nc3cc(C)on3)cc2)cc1 (stereo unspecified) | – | 7.74% (inactive)
COc1ccc(CNC(=O)[C@H](Cc2c[nH]c3ccccc23)NC(C)=O)cc1OC | – | 2.69% (inactive)

Structure (SMILES) | Potency | activity change, negative = growth inhibition
Cc1nn(C)c(C)c1C(C)NC(=O)c1ccc(OC2CCN(Cc3ccccn3)CC2)cc1 (stereo unspecified) | – | -16.9% (inactive)
Cc1cc(C)nc(-n2nc(C)cc2NC(=O)c2ccc(F)cc2F)n1 | 4.11 µM (active) | –
CCCCc1nnc(NC(=O)CSc2nc(N)cc(=O)[nH]2)s1 | – | -1.51% (inactive)
COc1ccccc1CNCc1cccs1 | – | -5.33% (inactive)
O=C(O)CN1CCN(C(c2ccccc2)c2ccccc2)CC1 | – | -0.379% (inactive)
O=S(=O)([N-]c1nc2ccccc2nc1-[n+]1ccc(Cc2ccccc2)cc1)c1ccc(Br)s1 | 14.6 µM (active) | –
CCOC(=O)C1=C(C)c2ccccc2OC1(C)C(=O)OCC (stereo unspecified) | – | -15.8% (inactive)
Cc1ccc(N/C=C/C(=O)c2ccccc2)cc1C | – | 0.497% (inactive)
COc1ccc(CCNC(=S)N2CCN(S(=O)(=O)c3ccc(F)cc3)CC2)cc1 | – | 2.76% (inactive)
COc1ccc(N2CCN(CCCNC(=O)C3CCN(S(=O)(=O)N4CCOCC4)CC3)CC2)cc1 | – | -5.76% (inactive)
Cc1nc(C(F)(F)F)ccc1C(=O)N1CCC1(C)C(=O)NS(=O)(=O)c1ccc(F)cc1F (stereo unspecified) | – | -11.8% (inactive)
Cc1cccc(NC(=O)CN2C(=O)c3ccccc3C2=O)c1C | – | 6.02% (inactive)
CC(C)S(=O)(=O)c1oc(-c2ccc(F)cc2)nc1S(=O)(=O)c1ccc(F)cc1 | 0.291 µM (active) | –
Cn1cc(S(=O)(=O)Nc2ccc(Cl)cc2Cl)c(=O)n(C)c1=O | 20.6 µM (active) | –
CCCc1nc(-c2cc3cc(C)ccc3[nH]c2=O)no1 | – | -11.1% (inactive)
CCC(C(=O)Nc1ccc2c(c1)OCCO2)c1ccccc1 (stereo unspecified) | – | -5.39% (inactive)
Cc1ccc(CN2CCN(c3ccccc3Cl)CC2)o1 | – | -0.0371% (inactive)
CC(C)=CCC/C(C)=C/C(=O)O | – | -5.06% (inactive)
Cc1ccc2nc(S(=O)(=O)O)[nH]c2c1 | – | -1.52% (inactive)
COc1ccccc1-c1nc(NCc2cccs2)c2ccccc2n1 | 16.4 µM (active) | –
Cc1ccc(CN2CCN(/N=C/c3ccco3)CC2)c(C)c1 | – | -24% (inactive)
O=c1[nH]c2ccccc2n1C1CCN(CCOc2ccccc2)CC1 | 3.66 µM (active) | –
COC(=O)CCNc1ccc2c(c1)OCCO2 | – | -21% (inactive)
COC(=O)c1cccc(C(=O)N2CCCC(Nc3ccc4c(c3)OCCO4)C2)c1 (stereo unspecified) | – | -15.5% (inactive)
Cc1ccc2nc(SCC(=O)N3CC(C)OC(C)C3)nc(=O)n2c1 (stereo unspecified) | – | 15.6% (inactive)
